The values that follow come from the supplement of paper PMC11417369.

± gives the standard deviation of the averaged measurements. In all, about 25,000 sequences were measured (“ln(normalized median fluorescence intensity)”: median about 8.6, highest 2% from about 10 on). For the sample, the highest values were picked, then their nearest neighbours and some sequences at random.

For the experiment, the system named is PfAP2-EXP AP2 domain (GST-tagged). The experiment in a line: gcPBM binding intensity (ln(normalized median fluorescence intensity)); higher = stronger DNA binding. The method in brief: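 After 1 h on an Agilent 4 × 180k array of primer-extended double-stranded 36-bp intergenic genomic probes and negative controls, bound GST-tagged P. falciparum DNA-binding domains were detected with Alexa488 anti-GST antibody and scanned at 488 nm. The domains had been expressed in E. coli, and binding took place in 1× PBS with 1% milk, 0.2 mg/ml BSA, 0.5% salmon testes DNA and 0.03% Triton X-100. Binding intensity is the highest Masliner-normalised natural-log median intensity across replicate spots of either probe orientation.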
For “ATAAAAACATAAAAATGTACATATATATATATATAT [XGTACX_site7165]”, the “gcPBM binding intensity (ln)” value is 10.1 ± 0.25.
Take “TTTTGATATATGAATATTAAGTTATATAATATTTTA [TGCATGCA_negctrl_site39]”: the “gcPBM binding intensity (ln)” value was determined as 7.92 ± 0.28.
For “GAACATACTCAAATAGCACACACATAAATAAAAATG [CACACA_site9283]”, the “gcPBM binding intensity (ln)” value worked out at 8.89 ± 0.56.
The figure for “TAAACCAAAAAAAGTAGTACAAATATTATAAAAAAA [XGTACX_site8497]” is 8.69 ± 0.39; for “AAATTTGAAGAATATTGTACGCATAATAATTAAATA [XGTACX_site4300]” it is 8.82 ± 0.41; for “ATAAAATCAAAATATACACACAAGGGGGAAAATCAA [CACACA_site2809]” it is 8.96 ± 0.42.
The figure for “AAAAAAAAAAAACACACACACACACCCAAATATATA [CACACA_site150]” is 8.49 ± 0.61.
For “TATATATATATAAGCACACAAACAAAAAAAATTATA [CACACA_site3897]”, the “gcPBM binding intensity (ln)” value came to 9.74 ± 0.27.
The figure for “AAATAAAATAAAAACATGCACACTTTATTTTTTTTA [CACACA_site2800]” is 8.49 ± 0.26; for “AAATCAAACTTTGGTGTGCACAAATATATACATATA [GTGCAC_site9986]” it is 9.1 ± 0.29.
For “TATAAAAATAAAAAAAGTACACATAAAAATATATAT [XGTACX_site5189]”, the “gcPBM binding intensity (ln)” value stood at 8.77 ± 0.33.
In the case of “GTTATTAAATAATTCACACACATATATAAATAAATA [CACACA_site7129]”, the “gcPBM binding intensity (ln)” value stood at 8.31 ± 0.48.
Take “TATATATATAAACACACACACATATATATATATATA [CACACA_site4584]”: the “gcPBM binding intensity (ln)” value was 10.1 ± 0.35.
For “AAAAAAAAAAAATACACACACACATATATATATATA [CACACA_site731]”, the “gcPBM binding intensity (ln)” value worked out at 10.2 ± 0.18.
As for “AAAAATTATGGACACACACACATATATATATATATT [CACACA_site4717]”, the figure is 8.53 ± 0.31; as for “CATATACGCAAACACACACACATATATATATATATA [CACACA_site501]”, 10.2 ± 0.4; as for “TTATATCTTATAAAATGTACATAAAATATATAATAT [XGTACX_site7647]”, 8.52 ± 0.26.
As for “CCATAAAAAGGATACACACACACACCCACATATATA [CACACA_site903]”, the figure is 8.71 ± 0.45.
Turning to “ATGTGTGTATTTTATAGTACAGTTACAAGCATTTTT [XGTACX_site6351]”, the “gcPBM binding intensity (ln)” value came to 8.57 ± 0.35.
As for “TAATATTTATTCTATTGTACATAAAATATATATATA [XGTACX_site7132]”, the figure is 9.225 ± 0.078; as for “AAAAAAAAAGAAAAATGTACATACATAAATATATAT [XGTACX_site5664]”, 8.57 ± 0.45.
With “ATAAAATGAACCTTTTGTACATATATATATATATAT [XGTACX_site4610]”, the “gcPBM binding intensity (ln)” value was determined as 10.1 ± 0.57.
As for “TAGATACATACACGCACACACATATATATATATATA [CACACA_site12]”, the figure is 10.2 ± 0.29; as for “TATAAAGCAACTGAAACACACAAATTTTTTTTTTTT [CACACA_site3218]”, 8.04 ± 0.46.
As for “TATATATTATAAAAGAGTACAGAAAGAAAAAAAAAT [XGTACX_site8305]”, the figure is 9.12 ± 0.59; as for “ATTTTAGGAAAAAAAAGTACATATAATTTTTTATAT [XGTACX_site6954]”, 8.19 ± 0.31.
The figure for “GTTTCCTTAATATTCACACACATATATATAATATAT [CACACA_site1856]” is 8.95 ± 0.33; for “CCTTACTTCTTATAAAGTACCCAATGATATACATTA [XGTACX_site1554]” it is 8.41 ± 0.31; for “TATTTTCCATGAGGTAGTACACATTAAAAAATCGTT [XGTACX_site6887]” it is 8.44 ± 0.29.
Regarding “TATGAATGGTTAAGTACACACATATTAATATATGTA [CACACA_site3490]”, the “gcPBM binding intensity (ln)” value was 8.49 ± 0.45.
As for “TAAGGTAGTTCTGTATCACACACATATATATATATA [CACACA_site8693]”, the figure is 10.1 ± 0.26; as for “AATAAATAAAAAACATGTACAAATATAATATAGCAT [XGTACX_site6429]”, 9.18 ± 0.5.
The figure for “ACATATTAAAATATATGTACATAAAATATGAAAAAA [XGTACX_site5869]” is 8.82 ± 0.3; for “TATATATACATATACACACACACACCCATATATATA [CACACA_site2246]” it is 8.84 ± 0.39; for “AAAAAAAAAAAACATACACACATACATACAGATATA [CACACA_site4681]” it is 8.5 ± 0.64.
As for “TATTAATTAAACCATACACACATAATTTTTTTATAA [CACACA_site843]”, the figure is 8.21 ± 0.43; as for “TTTTTTTTTTTTTTTTGTACATATTTTAATTTGTTT [XGTACX_site6297]”, 8.05 ± 0.4.
Regarding “ACTAGTAAATTTATATGTACATATATATATATATAG [XGTACX_site2502]”, the “gcPBM binding intensity (ln)” value turned out to be 8.68 ± 0.24.
As for “TAATACCATAACAAGTGTACATAAATAATTATTGTA [XGTACX_site4949]”, the figure is 8.8 ± 0.44; as for “AATATATATATACATACATGCATACATATATATATA [TGCATGCA_site784]”, 9.8 ± 0.14; as for “TATATTATGACCACCACACACCTATACACATAACAT [CACACA_site7199]”, 8.88 ± 0.43.
The figure for “AAAAATTTAAGTGGGGGTACATTTTTTTAACACCTT [XGTACX_site1093]” is 9.46 ± 0.48; for “GTTTTCTAGTGGGGGTGTACATATTTATATTTAATA [XGTACX_site8378]” it is 10.9 ± 0.34; for “TTTGTGTAAAGAATCAGTACATATAATATATATATA [XGTACX_site1972]” it is 9.34 ± 0.33.
For “ATCTAAACCTTTTGAGCACACATATATATATATATA [CACACA_site8526]”, the “gcPBM binding intensity (ln)” value turned out to be 9.86 ± 0.7.
As for “AAATAACAAATTTTTAAAATGTATATATATATATAT [TGCATGCA_negctrl_site219]”, the “gcPBM binding intensity (ln)” value is 10.2 ± 0.74.
